Composite z-score and z-score data for three compounds are collected here from PubChem BioAssay.

The source made the active and inactive calls. Unless noted, the rule behind the calls is not given here.

Assay [1] deals with Wnt5a (protein binding on small-molecule microarray). As to the kind of experiment: small molecules binding Wnt5a protein – biophysical, small-molecule microarray, 635/667 nm fluorescence, primary screen (AID 1142).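 Note: fluorescence read at 667 nm with signal to noise per printed feature.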 To be noted: 635 nm fluorescence, higher = more signal.
Assay [2] can be described thus: ATP-based viability of Huh7 replicon cells – cell-based, CellTiter-Glo luminescence, basal, 48 h, cytotoxicity control for HCV replication inhibitor project, primary screen (AID 1143).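 Note: Huh7 hepatoma cells carrying a hepatitis C replication reporter with no stimulus; test concentration not given here.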 The conditions noted are these: higher = more signal, called active from +8 up or from −8 down.
Assay [3] is described as follows: Pseudomonas biofilm growth suppression – PAO1 strain, BacTiter-Glo luminescence, LB-PBS, primary screen (AID 1144). To be noted: P. aeruginosa PAO1 biofilm, 12 h, higher = more signal.
The nature of assay [4]: basal CRE-LacZ reporter activity in PC12 – cell-based, unstimulated, primary screen (AID 1145). The conditions noted are these: no forskolin, luminescence, 4.5 h, higher = more signal, called active from +8 up or from −8 down.
A short description of assay [5]: forskolin-driven CRE-LacZ activity in PC12 – cell-based, CRE-LacZ reporter, forskolin-stimulated, primary screen (AID 1146).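 Note: PC12 cells with 6xCRE LacZ reporter stimulated by forskolin 10 µM; beta-galactosidase reporter signal reflecting CREB driven transcription.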 The conditions noted are these: luminescence, 4.5 h, higher = more signal, called active from +8 up or from −8 down.
Assay [6] addresses Streptavidin (Streptomyces avidinii) (UniProt P22629). Kind of assay: compounds binding control protein streptavidin – biophysical, small-molecule microarray, 635/667 nm fluorescence, artefact control for SMM compound annotation, primary screen (AID 1147).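 Note: signal reflects streptavidin binding to arrayed compounds as a control protein.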 The conditions noted are these: higher = more signal.
Assay [7] can be described thus: probe aInhba binding on compound microarray – biochemical, small-molecule microarray, 635/667 nm fluorescence, primary screen (AID 1148).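 Note: score merges 667nm spot fluorescence with signal-to-noise for antibody binding to printed compounds.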 To be noted: higher = more signal.
The target of assay [8] is Torsin-1A (Homo sapiens) (UniProt O14656). As to the kind of experiment: TOR1A wild-type binding on microarray – cell lysate, small-molecule microarray, lysate, 635/667 nm, primary screen (AID 1149). To be noted: COS7 hTOR1A-WT lysate, 635 nm fluorescence, higher = more signal.
The target is the same in assay [9]. As to the kind of experiment: torsin A mutant lysate binding on microarrays – cell lysate, small-molecule microarray, COS7 lysate, 635/667 nm fluorescence, primary screen (AID 1150).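 Note: score pools 667 nm emission and signal to noise measuring lysate protein binding.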 The conditions noted are these: COS7 hTOR1A mutant lysate, 635 nm fluorescence, higher = more signal.
The subject of assay [10] is Sonic hedgehog protein (Shh). As to the kind of experiment: Sonic hedgehog microarray binding compounds – biochemical, small-molecule microarray, 635/667 nm fluorescence, primary screen (AID 1151).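 Note: Shh protein binding to compounds spotted on small-molecule microarray slides; score combines spot fluorescence intensity with signal-to-noise across triplicate slides.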 The conditions noted are these: 635 nm fluorescence, higher = more signal.
A short description of assay [11]: optical density shifts of acrAB sulA E. coli – strain DRC41, OD650, 48 h, E. coli filamentation inducer project, primary screen (AID 1152).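 Note: E. coli MC1000 strain DRC41 lacking acrAB efflux pump and sulA.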 The conditions noted are these: higher = more signal, called active from +8 up or from −8 down.
Assay [12] in a line: probe aLefty1 binding on compound microarray – biochemical, small-molecule microarray, 635/667 nm fluorescence, primary screen (AID 1153).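 Note: score merges spot fluorescence with signal-to-noise ratio from the scanned slide images.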 To be noted: higher = more signal.
Assay [13] in a line: plasmodial surface anion channel blockers, osmotic lysis – cell-based, P. falciparum Indochina, OD700, 1 h, primary screen (AID 1154). The conditions noted are these: P. falciparum Indochina infected RBC osmotic lysis, higher = more signal, called active from +8 up or from −8 down.
The nature of assay [14]: plasmodial surface anion channel blockers, osmotic lysis – cell-based, P. falciparum Indochina, OD700, 2 h, primary screen (AID 1155).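 Note: lysis reports solute entry through the parasite surface anion channel PSAC.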 The conditions noted are these: P. falciparum Indochina infected erythrocytes, higher = more signal, called active from +8 up or from −8 down.
Assay [15] in a line: changes in parasitized red cell lysis, either direction – P. falciparum Indochina, OD700, 3 h, PSAC antagonist project, primary screen (AID 1156). To be noted: P. falciparum-infected erythrocytes, osmotic lysis, higher = more signal, called active from +8 up or from −8 down.
Assay [16] in a line: plasmodial surface anion channel blockers, osmotic lysis – cell-based, P. falciparum Indochina, OD700, 18 h, primary screen (AID 1157). To be noted: P. falciparum Indochina infected erythrocytes, osmotic lysis OD700, 18 h; higher = more signal, called active from +8 up or from −8 down.
Assay [17] is described as follows: S6 kinase pathway phospho-S6 level changes – cell-based, A549, cytoblot, luminescence, serum-stimulated, primary screen (AID 1158).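 Note: serum-stimulated A549 lung adenocarcinoma cells; signal is phosphorylated S6 detected by cytoblot immunostaining with HRP secondary.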 To be noted: 5 h, higher = more signal.
The target in assay [18] is NADPH oxidase 2 (Homo sapiens) (UniProt P04839). Kind of assay: compounds shifting NOX2 Amplex Red fluorescence – cell-based, HEK293-NOX2, PMA-stimulated, NOX inhibitor project, primary screen (AID 1159). Note: test concentration not given here. The conditions noted are these: 45 min, higher = more signal, called active from +8 up or from −8 down.
The target of assay [19] is NADPH oxidase 4 (Homo sapiens) (UniProt Q9NPH5). As to the kind of experiment: compounds shifting NOX4 Amplex Red fluorescence – cell-based, HEK293-NOX4, tetracycline-induced, NOX inhibitor project, primary screen (AID 1160). The conditions noted are these: HEK293-NOX4, Amplex Red H2O2 fluorescence, 45 min; higher = more signal, called active from +8 up or from −8 down.
Assay [20] addresses NADPH oxidase 5 (Homo sapiens) (UniProt Q96PH1). As to the kind of experiment: compounds shifting NOX5 Amplex Red fluorescence – cell-based, HEK293-NOX5, NOX inhibitor project, primary screen (AID 1161). To be noted: HEK293-NOX5, ionomycin, 45 min, higher = more signal.

Torsin-1A (Homo sapiens), sequence (O14656 whole entry, looked up): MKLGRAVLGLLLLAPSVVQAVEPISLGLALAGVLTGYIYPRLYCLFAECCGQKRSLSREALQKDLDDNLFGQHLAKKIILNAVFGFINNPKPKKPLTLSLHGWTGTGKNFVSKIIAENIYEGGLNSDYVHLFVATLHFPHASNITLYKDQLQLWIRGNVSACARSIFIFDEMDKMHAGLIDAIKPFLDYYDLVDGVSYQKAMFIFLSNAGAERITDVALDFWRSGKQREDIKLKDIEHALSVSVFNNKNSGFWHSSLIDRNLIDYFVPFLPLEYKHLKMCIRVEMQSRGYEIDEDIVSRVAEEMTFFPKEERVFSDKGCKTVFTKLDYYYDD
NADPH oxidase 2 (Homo sapiens), sequence (P04839 whole entry, looked up): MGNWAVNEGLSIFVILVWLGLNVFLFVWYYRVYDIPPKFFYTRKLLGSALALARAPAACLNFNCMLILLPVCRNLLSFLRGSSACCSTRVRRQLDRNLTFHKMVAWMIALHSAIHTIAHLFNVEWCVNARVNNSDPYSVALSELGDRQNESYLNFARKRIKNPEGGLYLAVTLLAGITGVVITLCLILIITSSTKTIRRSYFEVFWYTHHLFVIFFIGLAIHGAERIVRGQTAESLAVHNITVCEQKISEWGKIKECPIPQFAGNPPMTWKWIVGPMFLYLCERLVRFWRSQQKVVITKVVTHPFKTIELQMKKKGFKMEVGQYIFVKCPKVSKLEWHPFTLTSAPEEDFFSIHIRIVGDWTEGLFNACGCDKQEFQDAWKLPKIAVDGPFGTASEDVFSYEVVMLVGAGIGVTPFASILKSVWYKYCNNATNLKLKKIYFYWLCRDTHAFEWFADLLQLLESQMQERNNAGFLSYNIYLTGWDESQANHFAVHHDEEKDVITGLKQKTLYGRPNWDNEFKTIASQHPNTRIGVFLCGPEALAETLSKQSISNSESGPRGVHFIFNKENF
NADPH oxidase 5 (Homo sapiens), sequence (Q96PH1 whole entry, looked up): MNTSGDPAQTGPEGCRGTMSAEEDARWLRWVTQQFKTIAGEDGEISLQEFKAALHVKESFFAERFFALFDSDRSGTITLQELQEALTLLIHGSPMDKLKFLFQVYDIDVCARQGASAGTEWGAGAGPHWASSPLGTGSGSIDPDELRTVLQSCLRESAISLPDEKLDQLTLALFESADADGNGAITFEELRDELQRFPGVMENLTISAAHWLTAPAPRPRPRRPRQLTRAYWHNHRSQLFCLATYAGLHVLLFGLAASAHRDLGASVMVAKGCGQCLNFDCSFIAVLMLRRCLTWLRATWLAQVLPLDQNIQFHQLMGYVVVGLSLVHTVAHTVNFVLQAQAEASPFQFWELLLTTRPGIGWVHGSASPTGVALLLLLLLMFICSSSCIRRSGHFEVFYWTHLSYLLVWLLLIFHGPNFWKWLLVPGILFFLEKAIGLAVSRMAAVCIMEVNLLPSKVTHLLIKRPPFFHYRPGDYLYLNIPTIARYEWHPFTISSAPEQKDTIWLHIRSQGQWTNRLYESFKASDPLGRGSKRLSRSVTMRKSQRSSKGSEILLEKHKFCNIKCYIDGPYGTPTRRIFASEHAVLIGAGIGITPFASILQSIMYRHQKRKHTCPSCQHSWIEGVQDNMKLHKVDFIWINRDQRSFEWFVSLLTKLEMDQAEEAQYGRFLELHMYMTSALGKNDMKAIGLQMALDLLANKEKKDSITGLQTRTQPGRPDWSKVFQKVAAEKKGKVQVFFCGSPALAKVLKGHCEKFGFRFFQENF
Streptavidin (Streptomyces avidinii), sequence (P22629 whole entry, looked up): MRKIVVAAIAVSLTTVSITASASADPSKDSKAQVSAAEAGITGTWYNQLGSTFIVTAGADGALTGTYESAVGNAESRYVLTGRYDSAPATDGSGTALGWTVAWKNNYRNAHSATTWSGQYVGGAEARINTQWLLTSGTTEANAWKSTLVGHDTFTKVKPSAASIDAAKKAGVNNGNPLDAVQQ
NADPH oxidase 4 (Homo sapiens), sequence (Q9NPH5 whole entry, looked up): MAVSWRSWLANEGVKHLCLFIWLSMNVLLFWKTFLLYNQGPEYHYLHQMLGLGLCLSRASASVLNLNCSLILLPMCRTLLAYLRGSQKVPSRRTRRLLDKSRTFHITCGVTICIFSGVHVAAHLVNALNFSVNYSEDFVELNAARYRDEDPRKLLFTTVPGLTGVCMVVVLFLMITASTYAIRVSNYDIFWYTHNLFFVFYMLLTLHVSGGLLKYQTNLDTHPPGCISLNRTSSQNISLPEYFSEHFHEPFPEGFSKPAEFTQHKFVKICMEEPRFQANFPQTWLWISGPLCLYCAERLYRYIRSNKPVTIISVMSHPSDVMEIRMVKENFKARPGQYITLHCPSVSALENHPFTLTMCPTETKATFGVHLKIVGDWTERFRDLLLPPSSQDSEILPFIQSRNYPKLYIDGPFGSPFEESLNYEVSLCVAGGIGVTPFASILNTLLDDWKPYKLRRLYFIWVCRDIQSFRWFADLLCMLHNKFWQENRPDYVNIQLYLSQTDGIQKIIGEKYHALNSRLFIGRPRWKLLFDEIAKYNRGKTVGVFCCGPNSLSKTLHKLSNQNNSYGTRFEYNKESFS

With `O=C(Nc1cc(Br)ccc1C(=O)NCc1cccc(O)c1)c1ccccc1`, the composite z-score in [1] stood at 0.189; in assay [6] it was 0.827; in assay [7], 0.129; in the assay with Torsin-1A (Homo sapiens) [8], 0.476; in the assay with Torsin-1A (Homo sapiens) [9], 0.533; in assay [10] it was 0.349. In assay [12], this compound displayed a composite z-score of 0.388. Also, the z-score in [2] is -2.32 (inactive); in [3], -0.26 (inactive); in assay [4] it was -0.374 (inactive); in assay [5] it was -0.334 (inactive); in assay [11], 1.41 (inactive); in assay [13], 17.5 (active). In addition, the z-score is 4.24 (inactive) in [14]; -0.222 (inactive) in [15]; 2.17 (inactive) in [16]; -0.645 in assay [17]; -1.57 (inactive) in [18]; -1.69 (inactive) in [19]. The z-score in [20] is -1.3.

With `C=C[C@@H](O)[C@H]1CC(c2ccccc2)=NO1`, the composite z-score in [1] was -0.184; in assay [6] it was 0.174; in [7], -0.183; with Torsin-1A (Homo sapiens) [8] it was 0.154; with Torsin-1A (Homo sapiens) [9], 0.334; in assay [10] it was -0.18. In assay [12], this compound yielded a composite z-score of 0.0557. For the same compound, the z-score was 0.0011 (inactive) in assay [2]; 0.15 (inactive) in [3]; 1.03 (inactive) in assay [4]; 0.167 (inactive) in [5]; 1.07 (inactive) in assay [11]; 16 (active) in assay [13]. Further, the z-score in assay [14] is 1.82 (inactive); in assay [15], -0.112 (inactive); in [16], 0.477 (inactive); in [17] it was -0.194; in [18], -0.671 (inactive); in assay [19], -0.0807 (inactive). Moreover, the z-score in assay [20] is 0.344.

For `O=C(C=C(CC(O)c1cccc(Cl)c1)OCCF)OCCF` (stereo not given), the composite z-score is -0.234 in assay [1]; -0.0847 in assay [6]; -0.267 in [7]; -0.489 in the assay with Torsin-1A (Homo sapiens) [8]; -0.167 with Torsin-1A (Homo sapiens) [9]; -0.335 in assay [10]. Also, the composite z-score in assay [12] is -0.0694. For the same compound, the z-score is -3.1 (inactive) in [2]; 0.117 (inactive) in assay [3]; 0.481 (inactive) in assay [4]; -0.722 (inactive) in assay [5]; 0.597 (inactive) in [11]; 1.35 (inactive) in assay [13]. The z-score in assay [14] is -0.385 (inactive); in assay [15], -0.0116 (inactive); in [16] it was -1.67 (inactive); in [17], 0.785; in assay [18], 0.176 (inactive); in assay [19], -0.15 (inactive). Moreover, the z-score in assay [20] came to 0.305.
